The full data set covers some 7,900 targets. This sample favours those with a hit. About 0.6% of all pairs of compound and target were hits. Values without a mark were called inactive.
Experiments:
Experiment in all cases: log2 fold change, soluble protein after heating vs DMSO (PISA); higher = thermal stabilisation; K562 cells, 10 uM, 30 min; active = over 0.2 and 3.5 SD of the protein, either way, in both replicates (recomputed)
[1] = compound: CS(=O)(=O)c1ccc(-c2cnc(N)c(C(=O)Nc3ccccc3)n2)cc1
How it was run: (§1)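 Quantification of soluble protein used TMTpro 16plex LC-MS/MS, with channel sums equalised. Samples were the supernatant after 21,000xg for 90 min of pooled aliquots from K562 cells (2×10^6 cells/mL) treated with 10 μM compound for 30 min, heated for 3 min over 48°C-58°C, and extracted in PBS with 0.5% NP-40 at 4°C. Values, from duplicates, describe thermal stability against control samples on a log2 fold-change scale.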

crizotinib = compound: C[C@@H](Oc1cc(-c2cnn(C3CCNCC3)c2)cnc1N)c1c(Cl)ccc(F)c1Cl [crizotinib]
How it was run: as §1

[2] = compound: C[C@@H]1COCCN1C2=NC(=NC(=C2)C3(CC3)S(=O)(=O)C)C4=C5C=CNC5=CC=C4
How it was run: as §1

[3] = compound: C[C@H](C1=CC=C(C=C1)C(=O)NC2=C3C=CNC3=NC=C2)N
How it was run: as §1

duvelisib = compound: C[C@H](Nc1ncnc2nc[nH]c12)c1cc2cccc(Cl)c2c(=O)n1-c1ccccc1 [duvelisib]
How it was run: as §1

gandotinib = compound: Cc1cc(Nc2cc(CN3CCOCC3)c3nc(C)c(Cc4ccc(Cl)cc4F)n3n2)n[nH]1 [gandotinib]
How it was run: as §1

tozasertib = compound: Cc1cc(Nc2cc(N3CCN(C)CC3)nc(Sc3ccc(NC(=O)C4CC4)cc3)n2)n[nH]1 [tozasertib]
How it was run: as §1

[4] = compound: Cc1cc(SCc2sc(-c3ccc(C(F)(F)F)cc3)nc2C)ccc1OCC(=O)O
How it was run: as §1

doramapimod = compound: Cc1ccc(-n2nc(C(C)(C)C)cc2NC(=O)Nc2ccc(OCCN3CCOCC3)c3ccccc23)cc1 [doramapimod]
How it was run: as §1

ispinesib = compound: Cc1ccc(C(=O)N(CCCN)[C@@H](c2nc3cc(Cl)ccc3c(=O)n2Cc2ccccc2)C(C)C)cc1 [ispinesib]
How it was run: as §1

Chain of UniProt Q8IX12 (Q8IX12 whole entry, looked up): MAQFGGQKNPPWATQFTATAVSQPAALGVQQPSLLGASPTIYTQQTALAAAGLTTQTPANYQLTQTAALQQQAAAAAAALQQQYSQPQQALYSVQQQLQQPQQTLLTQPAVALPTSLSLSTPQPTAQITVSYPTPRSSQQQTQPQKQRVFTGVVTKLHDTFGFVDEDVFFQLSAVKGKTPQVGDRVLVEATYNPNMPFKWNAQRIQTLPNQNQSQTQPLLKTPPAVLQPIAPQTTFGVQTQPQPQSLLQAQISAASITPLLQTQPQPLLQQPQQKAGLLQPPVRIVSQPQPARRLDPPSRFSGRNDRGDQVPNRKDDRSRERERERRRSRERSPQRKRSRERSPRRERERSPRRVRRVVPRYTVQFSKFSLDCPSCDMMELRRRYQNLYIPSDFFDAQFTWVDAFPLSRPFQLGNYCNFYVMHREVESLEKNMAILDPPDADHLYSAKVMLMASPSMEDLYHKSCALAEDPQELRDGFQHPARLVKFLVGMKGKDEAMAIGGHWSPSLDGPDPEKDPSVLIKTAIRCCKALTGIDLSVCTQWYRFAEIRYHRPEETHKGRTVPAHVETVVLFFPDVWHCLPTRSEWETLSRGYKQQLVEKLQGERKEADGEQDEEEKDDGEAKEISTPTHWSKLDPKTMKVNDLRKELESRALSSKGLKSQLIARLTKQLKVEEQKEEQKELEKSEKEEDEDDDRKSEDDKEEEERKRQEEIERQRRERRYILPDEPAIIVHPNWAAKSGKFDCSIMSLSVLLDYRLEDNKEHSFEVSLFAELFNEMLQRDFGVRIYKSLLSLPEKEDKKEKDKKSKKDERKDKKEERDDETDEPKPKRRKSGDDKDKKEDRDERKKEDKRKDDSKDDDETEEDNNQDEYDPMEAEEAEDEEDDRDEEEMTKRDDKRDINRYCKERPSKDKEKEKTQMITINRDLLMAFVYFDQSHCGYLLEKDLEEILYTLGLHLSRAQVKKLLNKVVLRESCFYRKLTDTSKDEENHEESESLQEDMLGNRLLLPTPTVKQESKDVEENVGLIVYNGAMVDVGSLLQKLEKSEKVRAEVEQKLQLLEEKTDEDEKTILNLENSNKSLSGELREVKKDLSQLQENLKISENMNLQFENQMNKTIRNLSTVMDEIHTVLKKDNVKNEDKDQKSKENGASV
Chain of UniProt P21127 (P21127 whole entry, looked up): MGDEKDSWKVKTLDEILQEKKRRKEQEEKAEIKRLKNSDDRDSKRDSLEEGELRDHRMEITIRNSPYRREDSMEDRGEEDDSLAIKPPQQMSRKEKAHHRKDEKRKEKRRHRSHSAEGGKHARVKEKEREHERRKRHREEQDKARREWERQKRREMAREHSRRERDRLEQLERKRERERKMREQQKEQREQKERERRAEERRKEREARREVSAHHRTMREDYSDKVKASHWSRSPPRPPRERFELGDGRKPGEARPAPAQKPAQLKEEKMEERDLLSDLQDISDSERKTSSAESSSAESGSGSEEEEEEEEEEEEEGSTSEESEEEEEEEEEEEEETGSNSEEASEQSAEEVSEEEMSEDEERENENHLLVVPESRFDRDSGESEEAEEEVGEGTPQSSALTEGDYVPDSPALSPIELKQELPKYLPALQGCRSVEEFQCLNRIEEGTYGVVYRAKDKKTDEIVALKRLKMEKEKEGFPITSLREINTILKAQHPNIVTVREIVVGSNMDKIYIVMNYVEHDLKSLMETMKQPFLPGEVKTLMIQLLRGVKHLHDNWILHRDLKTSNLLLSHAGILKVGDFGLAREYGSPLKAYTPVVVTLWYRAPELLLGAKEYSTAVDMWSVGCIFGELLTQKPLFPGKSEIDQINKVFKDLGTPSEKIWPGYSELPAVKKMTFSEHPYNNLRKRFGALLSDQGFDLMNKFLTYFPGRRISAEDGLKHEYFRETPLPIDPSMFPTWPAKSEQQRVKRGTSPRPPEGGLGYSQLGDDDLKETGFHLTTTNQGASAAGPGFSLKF
Chain of UniProt Q96G28 (Q96G28 whole entry, looked up): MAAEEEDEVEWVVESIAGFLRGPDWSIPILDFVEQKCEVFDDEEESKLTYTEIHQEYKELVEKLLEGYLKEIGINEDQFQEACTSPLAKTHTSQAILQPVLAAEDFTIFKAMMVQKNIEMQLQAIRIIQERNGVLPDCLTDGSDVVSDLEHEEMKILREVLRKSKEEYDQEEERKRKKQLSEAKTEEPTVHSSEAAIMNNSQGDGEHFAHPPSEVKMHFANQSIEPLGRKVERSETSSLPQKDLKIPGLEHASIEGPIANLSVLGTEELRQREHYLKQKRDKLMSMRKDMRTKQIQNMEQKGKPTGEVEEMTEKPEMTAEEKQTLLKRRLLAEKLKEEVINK
Chain of UniProt Q9ULV3 (Q9ULV3 whole entry, looked up): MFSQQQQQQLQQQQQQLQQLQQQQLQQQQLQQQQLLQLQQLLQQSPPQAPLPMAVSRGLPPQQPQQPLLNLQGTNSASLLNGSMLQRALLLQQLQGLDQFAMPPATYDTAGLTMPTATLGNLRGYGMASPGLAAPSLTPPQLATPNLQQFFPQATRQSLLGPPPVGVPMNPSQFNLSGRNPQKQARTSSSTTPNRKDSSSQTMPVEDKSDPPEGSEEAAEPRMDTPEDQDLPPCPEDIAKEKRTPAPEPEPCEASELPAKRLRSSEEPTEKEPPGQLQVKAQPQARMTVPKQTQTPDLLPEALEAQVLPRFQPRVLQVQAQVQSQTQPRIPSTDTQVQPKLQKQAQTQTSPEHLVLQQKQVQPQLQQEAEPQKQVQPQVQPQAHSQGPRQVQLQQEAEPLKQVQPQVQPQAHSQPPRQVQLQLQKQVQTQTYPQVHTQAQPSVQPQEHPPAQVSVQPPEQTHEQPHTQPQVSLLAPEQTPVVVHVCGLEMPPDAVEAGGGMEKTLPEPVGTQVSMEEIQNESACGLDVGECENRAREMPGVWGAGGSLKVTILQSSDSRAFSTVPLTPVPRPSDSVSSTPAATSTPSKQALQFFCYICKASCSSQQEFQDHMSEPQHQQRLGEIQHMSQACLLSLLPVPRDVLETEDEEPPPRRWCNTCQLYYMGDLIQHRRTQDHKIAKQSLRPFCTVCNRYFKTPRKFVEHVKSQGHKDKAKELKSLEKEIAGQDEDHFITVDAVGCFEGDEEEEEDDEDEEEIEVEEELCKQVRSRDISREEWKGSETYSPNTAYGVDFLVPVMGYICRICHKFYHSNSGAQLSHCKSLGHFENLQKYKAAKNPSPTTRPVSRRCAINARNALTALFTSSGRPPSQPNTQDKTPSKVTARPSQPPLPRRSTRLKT
Chain of UniProt Q96JB5 (Q96JB5 whole entry, looked up): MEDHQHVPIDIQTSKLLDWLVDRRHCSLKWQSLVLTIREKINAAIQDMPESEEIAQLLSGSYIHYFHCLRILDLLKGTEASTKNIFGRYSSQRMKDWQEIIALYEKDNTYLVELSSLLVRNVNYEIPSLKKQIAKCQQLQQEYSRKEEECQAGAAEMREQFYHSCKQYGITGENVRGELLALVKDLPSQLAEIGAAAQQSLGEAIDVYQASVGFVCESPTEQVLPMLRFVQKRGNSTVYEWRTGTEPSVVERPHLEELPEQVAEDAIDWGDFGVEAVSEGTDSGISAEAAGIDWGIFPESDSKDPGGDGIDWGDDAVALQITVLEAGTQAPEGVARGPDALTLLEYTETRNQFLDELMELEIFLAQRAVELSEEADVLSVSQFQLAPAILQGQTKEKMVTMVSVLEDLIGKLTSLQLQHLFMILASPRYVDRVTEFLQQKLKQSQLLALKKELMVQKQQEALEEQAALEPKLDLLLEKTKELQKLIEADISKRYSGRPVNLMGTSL
Chain of UniProt Q96JM3 (Q96JM3 whole entry, looked up): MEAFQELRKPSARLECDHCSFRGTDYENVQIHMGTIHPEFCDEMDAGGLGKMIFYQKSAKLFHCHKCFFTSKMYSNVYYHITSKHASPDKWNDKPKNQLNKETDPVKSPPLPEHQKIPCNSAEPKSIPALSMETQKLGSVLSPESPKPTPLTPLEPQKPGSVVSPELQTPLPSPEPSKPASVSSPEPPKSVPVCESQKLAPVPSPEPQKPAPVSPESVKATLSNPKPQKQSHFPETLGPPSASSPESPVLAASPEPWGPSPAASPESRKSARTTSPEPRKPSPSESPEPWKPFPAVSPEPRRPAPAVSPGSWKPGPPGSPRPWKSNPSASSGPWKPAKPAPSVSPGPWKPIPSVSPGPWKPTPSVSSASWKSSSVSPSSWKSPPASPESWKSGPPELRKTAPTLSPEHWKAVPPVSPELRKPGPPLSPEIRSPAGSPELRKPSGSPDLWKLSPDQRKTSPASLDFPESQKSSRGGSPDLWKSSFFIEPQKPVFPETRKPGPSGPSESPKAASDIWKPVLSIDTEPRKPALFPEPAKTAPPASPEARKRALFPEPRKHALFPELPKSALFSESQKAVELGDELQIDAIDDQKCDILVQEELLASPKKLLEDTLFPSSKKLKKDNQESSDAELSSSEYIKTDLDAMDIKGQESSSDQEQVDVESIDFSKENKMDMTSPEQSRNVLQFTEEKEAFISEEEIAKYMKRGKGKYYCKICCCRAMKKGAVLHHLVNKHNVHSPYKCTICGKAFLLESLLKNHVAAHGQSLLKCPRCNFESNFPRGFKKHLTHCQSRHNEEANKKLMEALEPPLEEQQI
Chain of UniProt Q8N4Q1 (Q8N4Q1 whole entry, looked up): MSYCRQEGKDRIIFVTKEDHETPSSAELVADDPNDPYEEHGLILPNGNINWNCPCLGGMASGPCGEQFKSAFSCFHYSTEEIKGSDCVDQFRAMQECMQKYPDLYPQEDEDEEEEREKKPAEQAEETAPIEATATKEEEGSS
Chain of UniProt P05937 (P05937 whole entry, looked up): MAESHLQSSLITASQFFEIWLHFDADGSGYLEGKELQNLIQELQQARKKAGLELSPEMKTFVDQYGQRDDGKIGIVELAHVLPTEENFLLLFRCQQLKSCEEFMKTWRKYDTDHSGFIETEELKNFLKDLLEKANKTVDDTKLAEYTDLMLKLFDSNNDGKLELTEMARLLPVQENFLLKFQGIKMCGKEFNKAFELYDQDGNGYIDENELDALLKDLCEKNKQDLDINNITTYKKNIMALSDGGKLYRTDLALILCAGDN

Target	log2 fold change [1]	log2 fold change (crizotinib)	log2 fold change [2]	log2 fold change [3]	log2 fold change (duvelisib)	log2 fold change (gandotinib)	log2 fold change (tozasertib)	log2 fold change [4]	log2 fold change (doramapimod)	log2 fold change (ispinesib)
CFAP36 isoform 2 (UniProt Q96G28)	-0.013	-0.201	0.078	-0.394 (active)	0.133	-0.048	0.587 (active)	-0.007	0.096	-0.053
CHCHD4 isoform 2 (UniProt Q8N4Q1)	-0.041	0.017	0.156	-0.272	-0.217	-0.079	0.182	0.022	0.069	-0.074
CALB1 (UniProt P05937)	0.033	-0.166	0.015	-0.039	-0.031	-0.038	0.022	0.017	-0.006	-0.105
CDKN2AIP (UniProt Q9NXV6)	-0.053	0.01	-0.132	-0.004	0.031	-0.012	-0.024	0.021	-0.019	0.048
CDK11B (UniProt P21127)	0.025	1.24 (active)	0.052	0.166	0.099	0.105	0.018	0.007	0	0.022
CBR1 (UniProt P16152)	0.006	0.048	0.052	-0.163	0.038	0.034	-0.025	-0.024	0.003	0.194
CBX1 (UniProt P83916)	-0.03	0.001	0.043	-0.08	-0.006	0.004	0.06	-0.056	0.105	0.04
CAMK2G isoform 6 (UniProt Q13555)	-0.02	-0.146	-0.064	-0.116	-0.025	-0.041	0.028	-0.004	0.073	0
CHAMP1 (UniProt Q96JM3)	0.02	-0.154	0.074	-0.071	-0.076	-0.046	0.045	-0.049	-0.003	-0.185
CDK5RAP3 isoform 4 (UniProt Q96JB5)	-0.017	-0.054	0.044	-0.038	0.005	-0.051	0.015	0.016	-0.033	-0.036
CERS2 (UniProt Q96G23)	-0.027	-0.294 (active)	-0.054	-0.034	0.036	-0.203	-0.049	-0.032	-0.04	-0.466 (active)
CIZ1 (UniProt Q9ULV3)	-0.008	-0.097	0.017	-0.079	0.004	-0.121	0.022	0.016	0.005	-0.015
CCAR1 (UniProt Q8IX12)	0.004	-0.238	0.034	-0.016	0.012	-0.263 (active)	-0.063	0.067	-0.03	-0.102
CNTN4 (UniProt Q8IWV2)	-0.03	0.064	0.148	-0.099	0.102	0.144	-0.051	-0.087	-0.095	-0.046
